In PubChem BioAssay (NCATS) one finds Potency and activity change, negative = inhibition data, which are given here for eight compounds.

Inconclusive results are not listed. Values without a mark were called inactive. Activity calls are given as the source filed them. Calls come from the whole dose curve; as a rule, active = well fitted inhibition curve with a large enough effect; inconclusive = small, poorly fitted or top-dose-only effect; inactive = no such curve, though single readings can be large or run the other way.
% is set by controls: 0 for no effect and ±100 for the full control effect; potency is the fitted concentration of half-maximal effect.

The experiment can be described thus: Tertiary RLuc qRT-PCR qHTS assay for Zika virus inhibitors (AID 1347169). For activity change, negative = inhibition: top concentration of the series differs between compounds. Note: nearly all actives have a fitted effect of over 55% in size. The conditions noted are these: infected Vero cells, reporter luminescence, 48-72 h; series mostly up to 45.9 µM. The gist of the method:
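Vero, 1,000 cells/well, o/n 37 C; cpd pinned in DMSO; ZIKV-RLuc Cambodian, MOI 1-2, 48-72 h 37 C; live-cell RLuc substrate, lum read at 1-1.5 h.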
In general terms: In qPCR the cycle at which signal appears reflects the starting amount.
As for `CCC(=O)O[C@H]1[C@H](O[C@@H]2[C@@H](C)[C@H](O[C@H]3C[C@@](C)(OC)[C@@H](O)[C@H](C)O3)[C@@H](C)C(=O)O[C@H](CC)[C@@](C)(O)[C@H](O)[C@@H](C)C(=O)[C@H](C)C[C@@]2(C)O)O[C@H](C)C[C@@H]1N(C)C`, the Potency result is “inactive”.

With `O=C1NC(=O)/C(=C/c2ccc3c(c2)OC(F)(F)O3)S1`, the Potency is 11.7 µM (active).

Turning to `COc1c(C)c2c(c(O)c1C/C=C(\C)CCC(=O)OCCN1CCOCC1)C(=O)OC2`, the Potency was 0.739 µM (active).

`O=C1OC2(c3ccccc31)c1cc(I)c(O)c(I)c1Oc1c2cc(I)c(O)c1I`: the activity change, negative = inhibition was 6.31% [at 1.74 µM].

With `N[C@@H](Cc1cc(I)c(O)c(I)c1)C(=O)O`, the Potency entry was “inactive”.

Turning to `O=C(COCCOCCOCC(=O)Nc1c(I)cc(I)c(C(=O)O)c1I)Nc1c(I)cc(I)c(C(=O)O)c1I`, the Potency entry is “inactive”.

On to `O=C(CCCCC(=O)Nc1c(I)cc(I)c(C(=O)O)c1I)Nc1c(I)cc(I)c(C(=O)O)c1I`, for which the activity change, negative = inhibition is 2.99% [at 5.25 µM].

Consider `O=[N+]([O-])c1ccc(-c2nc(-c3ccc(F)cc3)c(-c3ccncc3)[nH]2)cc1`, for which the Potency is 4.66 µM (active).
